Reference: the supplement of paper PMC6555819

test system: VDR:RXRa (NR concentration 270 nM, RXRa partner concentration 90 nM); assay: PBM binding z-score (relative to random genomic background probes); higher = stronger binding; sequences stand for … in GC…GCGATTGACAGCGTAGAATGAAGG
Experimental: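 Protein-binding microarray (Agilent 4x180K custom design, double-stranded 60-nt probes: 5' GC cap, 34-nt variable region, 24-nt constant primer region; full probe sequence given). Purified or IVT nuclear receptor:RXRα heterodimers (3:1 NR:RXRα, mostly 270:90 nM) or homodimers were incubated for 1 h in PBS with 2% milk and no ligand, then detected with Alexa488 antibodies. Fluorescence from o1-orientation probes (~5 replicates averaged) was converted to z-scores against 500 random hg19 background probes. Variable regions are seed direct-repeat (DR0–DR5) sites, all their single-nucleotide variants and half-site ablations.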

| Sequence | PBM binding z-score |
| --- | --- |
| TGTCAAAGTTCAAAGGTTACGTAAGTATCCACAC | 6.4 |
| ATATGTAGGTTGGGGTCATTCAGAAAGTAGGGAA | 6.03 |
| CGAACTAGGTCATCCAGGACCGTGAATACATTGA | 2.39 |
| AACGAAAGGTCGAAGGTGAGTATACCCACCCGAA | 2.9 |
| TGTCAACGTTCAAAGGTAACGTAAGTATCCACAC | 0.617 |
| CGAACGAGGTCACCAGGACAGTGAAGAGGTTGGA | 5.65 |
| ACTCGGATGACAAAGGTCAGAGCTACGCCAGTGA | 3.14 |
| CCTTACGGGTTACTCCAGGTTATAGCATCGGAGT | 1.39 |
| ATCTCTAGGTTAAGATAGTTCAGTGAATGCAAAT | 2.26 |
| GCTAGTTGGTCAGTAAAATGTCACACACCGGTCG | -0.0389 |
| AATACAGGGTCATCTTAGGCCAGAGTACGCACAG | 5.31 |
| GGAACGAGGGCAAAGTTCATAGCATCTGTCGACG | 5.05 |
| TAGCCTAGGTCATTCAGGGGCCAGCATAGAAAGC | 2.97 |
| GTTACAGGGTCAAGGCCAGAGTACGCGTATTGAT | 4.45 |
| CGTCCAAGGTCATATGAGGTCAGTGAAGACAGAT | 7.19 |
| CCTAGTTGGTCAAGGTCACATACGCTATAGGTAC | 4.04 |
| CATACAGGGTCGGCTAGGCCAGAGTAGGGACGGC | 0.863 |
| AGAATGGGGTTACCAAAGATCAGGGAAACGCTTG | 2.66 |
| CCTAGTTGGTCAAGGTCACACCCGCTATAGGTAC | 3.99 |
| AGAATGAGATTACCAAAGATCAGGGAAACGCTTG | -0.0977 |

| Sequence | PBM binding z-score |
| --- | --- |
| GCTGCTAGGTCAACTGATGGTCATCTAAAGCTCG | 2.28 |
| AATACAGGGTAACTAGGCCAGAGTAGGTACGAAT | 0.199 |
| TCTCGGAGGACACTAAAGGTCAGAGCTCGACATC | 3.2 |
| CGTCCAAGGTCATTGGAGGTCAGTGAAGACAGAT | 7.03 |
| AGAATGAGGTTAAGTTCAGGGAAACAGAATACAT | 3.33 |
| ATATGTAGGTTAGCTGGGGTCCTTCAGACTAGGC | 0.978 |
| TACCCTAGGTCATTCAGGGGCCAGTATAGAAAGC | 3.44 |
| CGTCAAAGGTCAGCAGGTCAGTGAAAGCGACGTG | 5.16 |
| TAGCCTAGGTCATGCGGCCCAGTATAGTGTCGGC | 1.77 |
| CGAACTAGGTCATTGACAGGACAATGAATAGTAA | 2.62 |
| CCTTACGGGTCACTGACAGGTTATAGCGTTTGGA | 3.63 |
| TAGCCTAGGTCGTTCAGGGGCCAGTATAGAAAGC | 0.798 |
| TGTCAAAGGTCAAAGGTAACGTAAGTATCCACAC | 6.2 |
| CCTTACGGGTAACGAGGTTATAGCACGACGAGCG | 1.38 |
| TGAATGAGGTTAAATATCAGGGAACGTGGCGTCG | 1.54 |
| TCTATTAGTTGATTAGGGCAACCGAAACAGCGGA | 0.711 |
| CCTAGTTGTTCAGGAGGTCACACACCGGATATGA | 3.9 |
| AGAATGAGGTCATACGTAGATCAGGGAAGAAAGT | 5.41 |
| TATACAGGGTCAAAGGCCAAAGTACGAATGTCGA | 5.31 |
| TCTGCTAGGTCAACGATGGTCAGTTAATCTGCTA | 1.62 |
